# About 83,000 compounds went through this panel and 20% of them were active in at least one assay; those are over-represented in the sample as a whole.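 Plates (96-well) were seeded with cells, treated with compound at one concentration, and incubated for 48 hours before percent growth was determined.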 Values without a mark were called inactive. Calls of active or inactive are those of the source. Rule for the calls: active = growth percent below 10; inactive = the rest.
# System: NCI-H322M lung
# Experiment: NCI-60 one-dose screen, 48 h (100 = growth as untreated, 0 = no growth, -100 = all killed)
# Conditions: 10 µM
row,SMILES,growth
1,COc1cc(-c2cc(/C=C3\C(=O)Nc4cc(Cl)ccc43)[nH]n2)cc(OC)c1OC,47.5%
2,CCCCCCc1cc(N=Nc2ccc(S(=O)(=O)Nc3cc(C)nc(C)n3)cc2)c(O)cc1O,93.5%
3,N#CC1=C(Nc2ccccc2Cl)SC(c2ccccc2O)NC1=O (centres undefined),114%
4,COc1cc(-c2nc(Nc3nc4ccccc4s3)[nH]c(=O)c2C#N)cc(OC)c1O,124%
5,CCCCCCCCCCCCCCCCCCOCC(COCCOCC[N+]1(CCCCCC(=O)[O-])CCCC1)Oc1ncccn1 (centres undefined),101%
6,COc1ccc(C2=NN(C(=O)c3ccc(S(C)(=O)=O)cc3)C(c3ccc(OC)c(OC)c3)C2)c(OC)c1 (centres undefined),93.9%
7,COc1ccccc1CNCCCN1C(=O)c2ccc3c4c(ccc(c24)C1=O)C(=O)N(CCCN)C3=O,-30.7% (active)
8,Nc1nc(N)c(NC(=O)CNc2ccc(C(=O)O)cc2)c(N)n1,106%
9,c1ccc(CP(Cc2ccccc2)c2ccccc2)cc1,87.3%
10,COC(=O)C1(C)Cc2cc(OC(C)=O)c(OC(C)=O)cc2N1 (centres undefined),116%
11,CC(=O)OCc1cc(-c2nc3ccccc3[nH]c2=O)nn1-c1ccc(Cl)cc1,107%
12,CC(=O)c1nc2ccccc2n1CCN1CCN(C)CC1,31.9%
13,COc1ccc(-c2nn(-c3cccc(NC(=O)Nc4ccc(Cl)c(C(F)(F)F)c4)c3)cc2-c2ccncc2)cc1Cl,19.1%
14,COc1cc(C(=O)/C=C/c2cc(-c3cc(OC)c(OC)c(OC)c3)n[nH]2)cc(OC)c1OC,-8.96% (active)

# Source: PubChem BioAssay (NCI)
